Reference: PubChem BioAssay AID430 (Sanford-Burnham Center for Chemical Genomics, 2006)
Screen size: about 63,000 compounds; about 1,100 (1.7%) were called active. Many of the other results were omitted from the sample, so actives are more common in it than they were. Entries with a potency or affinity are not part of this list. Values without a mark were called inactive. Rule as the data show it: active = cytotoxicity above about 50%; inactive = the rest.

Assay: cytotoxicity in HPDE-C7 cells, cell-based, fluorescence, HTS (AID 430);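 also: cells exposed to compound for 48 hours before viability readout; 0% = vehicle and 100% = reference cytotoxic drug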
Settings: HPDE-C7 pancreatic duct cells viability, at 10 µM, stronger effect = higher value

| Compound | cytotoxicity |
| --- | --- |
| CC(=O)c1c(C)nc(-c2ccc3c(c2)OCO3)n1O | -6.2% |
| CSc1ccc(/C=N/n2nnnc2N)cc1 | -10.4% |
| Cn1c(C(=O)Nc2ccc3c(c2)OCCO3)cc2c(=O)n(C)c3ccccc3c21 | 60% (active) |
| O=C1CC(c2cccnc2)c2cc3c(cc2N1)OCCO3 (stereo not given) | 5.1% |
| CC(C)Cn1c(N)c(C(=O)NCC2CCCO2)c2nc3ccccc3nc21 (stereo not given) | 26.3% |
| C=C1c2ccc(C)cc2NC(=O)N1c1ccccc1 | -11.1% |
| Cn1c(C(=O)N2CCN(c3ccccc3F)CC2)cc2c(=O)n(C)c3ccccc3c21 | 5.3% |
| Cc1cc(NC(=O)Cn2cc(C(F)(F)F)cc(Cl)c2=O)no1 | 4.3% |
| O=C(CCNC(=O)c1ccc(Br)o1)NCc1ccccc1Cl | -6.1% |
| Cc1nnc2n(Cc3ccccc3)c(=O)c3c4c(sc3n12)CN(Cc1ccccc1)CC4 | 11.3% |
| Cc1nc(-c2ccccc2)cc(=O)[nH]1 | 4% |
| O=C1c2[nH]nc(-c3ccccc3O)c2C(c2cccc(Cl)c2)N1CC1CCCO1 (stereo not given) | 32.4% |
| CCCCCn1c(N(C)Cc2ccccc2)nc2c1c(=O)[nH]c(=O)n2C | -0.6% |
| CCOCCCNC(=O)C(Cc1ccccc1)NC(=O)c1ccco1 (stereo not given) | -8.1% |
| O=C(OCC(=O)N1CCN(C(=O)COC(=O)c2ccncc2)CC1)c1ccncc1 | -7.9% |
| COc1ccc(-c2cc(C(F)(F)F)nc(SCC(=O)Nc3cc(C)on3)n2)cc1 | -21.7% |
| Cn1c(OCc2cccnc2)nc2c1c(=O)n(Cc1ccc(Br)cc1)c(=O)n2C | 50.4% (active) |
| c1ccc(-n2nnnc2Oc2ccc(-c3nnco3)cc2)cc1 | -4.8% |
| CC1CCCN(S(=O)(=O)c2ccc(NC(=O)c3cccc(-n4cnnn4)c3)cc2)C1 (stereo not given) | 18.2% |
| c1coc(CNc2nc3sc4c(c3c3ncnn23)CCCC4)c1 | -5.5% |
| O=C(NC(O)C(=O)c1cccs1)c1cccnc1 (stereo not given) | -20.3% |
| CCOC(=O)c1[nH]c2ccc(OC)cc2c1NC(=O)C(C)N1CCSCC1 (stereo not given) | 19.3% |
| O=C(Nc1cnn(Cc2ccc(F)cc2)c1)c1cc2nc(-c3ccco3)cc(C(F)(F)F)n2n1 | 38.9% |
| Cn1c(-c2ccc3c(c2)OCO3)cnc1NCc1cccc(Cl)c1 | 71.3% (active) |

| Compound | cytotoxicity |
| --- | --- |
| O=C(CSc1nnnn1-c1ccccc1)CSc1nnnn1-c1ccccc1 | -2.1% |
| O=C1CC(N2CCN(C3CC(=O)N(CCc4ccccc4)C3=O)CC2)C(=O)N1CCc1ccccc1 (stereo not given) | -9.9% |
| CCn1c(SCC(=O)Nc2ccc3c(c2)OCO3)nc2c1c(=O)n(C)c(=O)n2C | -19.3% |
| COc1cc(OC)cc(-n2nnnc2SCC(=O)N2CCCC2)c1 | -7.2% |
| CC(=O)c1sc(NC(=O)C2(F)C(F)(F)C(F)(F)C(F)(F)C(F)(F)C2(F)F)nc1C | 52.4% (active) |
| O=C(NCCc1cccc(Cl)c1)c1cccnc1 | -6% |
| Cc1ccc(S(=O)(=O)CCc2nnc(NC(=O)c3cnccn3)s2)cc1 | -8.2% |
| COc1ccc(OC)c(Nc2nc(-c3sc(N)nc3C)cs2)c1 | 34.5% |
| CCC(=O)N1CCN(c2ccc(NC(=O)c3ccc4c(c3)OCO4)cc2)CC1 | -5.7% |
| CCOc1ccc2noc3c2c1C(=O)c1ccccc1-3 | 29.3% |
| O=S(=O)(c1ccc(Br)cc1)N1CCn2c(nc3ccccc32)C1 | 1.5% |
| COc1cccc(N2CCN(C3CC(=O)N(c4ccc(Cl)c(Cl)c4)C3=O)CC2)c1 (stereo not given) | 1.1% |
| COc1ccc(C(=O)OC(C)CN2CCOCC2)cc1OC (stereo not given) | -1.4% |
| c1ccc(-c2cc(-c3nc(-c4ccccn4)no3)c3ccccc3n2)cc1 | 70.4% (active) |
| COc1ccc(C2C3=C(CC(C)(C)CC3=O)Nc3n[nH]c(C)c32)cc1 (stereo not given) | -9.3% |
| Cc1cc2c(N=O)c(NO)ccc2[nH]1 | 67% (active) |
| CCC(=O)N=c1sc2c(OC)ccc(OC)c2n1C | 1.2% |
| CC(NC(=O)NCC1CCCO1)(C(F)(F)F)C(F)(F)F (stereo not given) | -16% |
| COc1ccc2c(c1)OC(O)(C(F)(F)F)CC2=O (stereo not given) | -3.3% |
| Cc1sc2ncnc(SCc3ccco3)c2c1C | -13.2% |
| CCCN(CCC)S(=O)(=O)c1ccc(C(=O)Nc2nnc(CSC)o2)cc1 | 12.6% |
| CCOC(=O)c1ccc2c(c1)nc(SC/C(O)=C(\C#N)c1nc3ccccc3[nH]1)n2CC | 16.2% |
| Cc1cccc2cc(COC(=O)c3ccccn3)c(=O)[nH]c12 | -10.7% |
| O=C(CN1CCN(c2ccccc2)CC1)Nc1cccc(C(F)(F)F)c1 | -4.7% |

| Compound | cytotoxicity |
| --- | --- |
| O=C(Cn1cnnn1)Nc1ccccc1Cc1ccccc1 | -2.5% |
| Cc1ccc2[nH]c(=O)c(CN(Cc3nnnn3C3CCCC3)C3CCCCC3)cc2c1 | 9.3% |
| N=c1cc(C2(O)CCCCC2)n2c(nc3ccccc32)s1 | 51.1% (active) |
| COc1ccc(CNC(=O)C(C#N)c2nc3ccccc3nc2N2CCN(C)CC2)cc1 (stereo not given) | 72% (active) |
| CCOc1ccc(N(CC(=O)Nc2ccc(C)cc2)S(=O)(=O)c2c(C)noc2C)cc1 | 1.8% |
| O=C(CS(=O)(=O)c1ccccc1)N1CCCCCC1 | -5.2% |
| CCCCc1ccc(NC(=O)OC)cc1 | -16.3% |
| O=C(Nc1cc(C(F)(F)F)ccc1N1CCOCC1)c1cccnc1 | 4.3% |
| CCn1c(=O)cc(SCC(=O)Nc2ccc3c(c2)OCO3)c2ccccc21 | 0.7% |
| Cc1ccccc1C(=O)N1CCN(c2ccc(NC(=O)c3ccco3)cc2Cl)CC1 | 11.7% |
| Cc1ccc(Cl)cc1N1CCN(C(=O)c2cc3c(=O)n(C)c4ccccc4c3n2C)CC1 | 59.5% (active) |
| CCOC(=O)c1csc(Nc2nc3ccc(F)cc3s2)n1 | 40.1% |
| COc1ccc2cc(CN(Cc3ccco3)C(c3nnnn3C3CCCCC3)C(C)C)c(=O)[nH]c2c1 (stereo not given) | -35.5% |
| CCc1nnc(NC2=NCCC2)s1 | -21.5% |
| CCOC(=O)C1CCCN(C2CC(=O)N(c3ccc(C)c(C)c3)C2=O)C1 (stereo not given) | -3.2% |
| OCc1cn(-c2ccccc2)nc1-c1ccc2c(c1)OCCO2 | -21.5% |
| CC1=CC(c2ccccc2)n2nc(N3C(=O)c4ccccc4C3=O)nc2N1 (stereo not given) | -0.7% |
| CCCCNC(=O)c1ccccc1C(=O)NCCCC | -5.7% |
| Cc1nc2ccccc2c(=O)n1NC(=O)c1ccc(F)cc1Cl | -0.2% |
| Cc1c(NC(=O)Nc2ccc(Cl)c(Cl)c2)c(=O)n(-c2ccccc2)n1C | 65.8% (active) |
| CC(=O)Nc1ccc(NC(=O)c2cccc(C(=O)OC(C)C)n2)cc1 | -2.2% |
| CC(C)(C)c1ccc(Cn2nnc3c(=O)[nH]c(C4CCN(C(=O)Cc5cccs5)CC4)nc32)cc1 | 0.2% |
| COc1ccc(C(=O)Oc2ccc3c(c2)OCO3)cc1OC | -13.3% |
| O=C(Sc1nnnn1C1CCCCC1)c1cccs1 | -11.4% |

| Compound | cytotoxicity |
| --- | --- |
| CS(=O)(=O)N1CCc2cc(-c3csc(NC(=O)Cc4cccs4)n3)ccc21 | -7.8% |
| COc1cccc(OC)c1-c1nn2c(-c3cc(-c4ccccc4)n[nH]3)nnc2s1 | 68.9% (active) |
| Cc1ccc2[nH]c3c(c2c1)CN(C(=O)CN1CCCc2ccccc21)CC3 | 55.8% (active) |
| COc1ccc(N(C(=O)CNC(=O)c2ccco2)C(C(=O)NC2CCCCC2)c2ccco2)cc1 (stereo not given) | -2.6% |
| O=C(Nc1ccc(F)cc1)C1CCCN(S(=O)(=O)c2cccc3cccnc23)C1 (stereo not given) | -10.4% |
| CC(C)CNc1nc(Oc2ccc(=O)n(C)n2)nc(N2CCOCC2)n1 | -7.6% |
| COC(=O)c1[nH]c2c(c1C)C(=O)CC(c1cc(OC)ccc1OC)C2 (stereo not given) | 31.5% |
| CCCCNc1nc2ccccc2n1CC(=O)N1CCc2ccccc2C1 | -0.3% |
| Cc1c(C(=O)OCCOC(C)C)[nH]c2c1C(=O)CC(c1ccco1)C2 (stereo not given) | 59.9% (active) |
| COc1cc2nc(SCC(=O)NCc3ccco3)n(Cc3ccc(Cl)cc3)c(=O)c2cc1OC | 50.9% (active) |
| CCSc1nsc(SCC)c1C(N)=O | -6.7% |
| Cc1cc(C)n(-c2ccc(C(=O)Nc3ccccc3N3CCOCC3)cc2)n1 | -4.1% |
| COc1ccc(Cl)cc1S(=O)(=O)N1CCN(C(=O)c2cc(OC)c(OC)c(OC)c2)CC1 | -17% |
| COc1ccc(S(=O)(=O)Nc2nc(C(F)(F)F)cs2)cc1 | -2.3% |
| COc1ccc2[nH]c(=O)c(CN(Cc3nnnn3Cc3ccco3)C3CCCCC3)cc2c1 | 24.6% |
| O=C1CCCC2=C1C(c1cccs1)n1nc(SCc3ccccc3F)nc1N2 (stereo not given) | -11.2% |
| O=P(c1ccccc1)(c1ccccc1)C(c1ccco1)N1CCOCC1 (stereo not given) | -5.8% |
| CCCCC(=O)O[C@]1(C(=O)CO)CC[C@H]2[C@@H]3CCC4=CC(=O)CC[C@]4(C)[C@H]3[C@@H](O)C[C@@]21C | 8.3% |
| Cc1cccc(C)c1NC(=O)N1CCC(n2cnc3ccccc32)CC1 | -24.3% |
| COc1ccc(C(=O)c2ccc(N3CCOCC3)cc2)c(OC)c1 | 7.3% |
| O=C(CN1CCN(c2ccc(F)cc2)CC1)Nc1ccc(-n2cnnn2)cc1 | 16.2% |
| COc1ccc(-c2nnc3sc(-c4ccccn4)nn23)cc1 | -5.5% |
| CC(C)n1c(SCC(N)=O)nc2c1c(=O)n(C)c(=O)n2C | -8.7% |
